# VP16 counter – VP16 counterscreen qHTS for inhibitors of ROR gamma transcriptional activity; Potency, µM (titrated, usually from 53.6 µM), for the others: top-dose activity, negative = inhibition, usual class: inhibitors; hit rate 3.5% among 310,000; Drosophila S2 Gal4-VP16 UAS-luciferase, luminescence, 20 h; AID 2546, 2010;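 also: Gal4-VP16 expression switched on by copper sulfate through the metallothionein promoter; % is scaled to controls: 0 for no effect and ±100 for the full control effect; nearly all actives have a fitted effect of over 50% in size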
# HepG2 viability – qHTS for Inhibitors of TGF-b: Cytotox Counterscreen; HepG2 CAGA-GFP viability, ATP luminescence, 18 h; Potency, µM (series often up to 46.1 µM), for the others: top-dose activity change, negative = cytotoxicity, actives largely listed as cytotoxic; hit rate 0.76% among 410,000; AID 588856, 2011
#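 CellTiter-Glo luminescence gave cytotoxicity after 18 hours at 37 degrees C. The cells were HepG2 CAGA-GFP in 1% FBS DMEM, stimulated with 500 pg/mL TGF-beta after compound addition. %Activity was normalised to no-cell wells (complete cell-killing) and DMSO (no toxicity), and curves were fitted and classified.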
# ATXN2 expr inh – Primary qHTS for Inhibitors of ATXN expression; HEK-293 ATXN2-luciferase reporter, luminescence, 24 h; Potency, µM (titrated, usually from 57 µM), without a hit: at the highest dose activity change, negative = inhibition, actives largely listed as inhibitors; hit rate 0.72% among 360,000; AID 1745845, 2022; also: % is scaled to controls: 0 for no effect and ±100 for the full control effect; nearly all actives have a fitted effect of over 55% in size
#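 qHTS (up to 57 uM final) was run with 24 h compound exposure of reporter cells at 37 °C. Each well was multiplexed: SteadyGlo luminescence measured ATXN2-luciferase expression after a fluorogenic Gly-Phe-AFC viability readout (25 uM final).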
# RORgamma inh – qHTS for inhibitors of ROR gamma transcriptional activity; Nuclear receptor ROR-gamma (Mus musculus), P51450; Drosophila S2 Gal4-RORgamma UAS-luciferase reporter, 20 h; Potency, µM (titrated, usually from 53.6 µM), inactives show top-dose activity change, negative = inhibition, hits mostly inhibitors; hit rate 5.4% among 310,000; also: % is scaled to controls: 0 for no effect and ±100 for the full control effect; nearly all actives have a fitted effect of over 60% in size
# Target sequence (P51450 whole entry, looked up, the tested form may be a part): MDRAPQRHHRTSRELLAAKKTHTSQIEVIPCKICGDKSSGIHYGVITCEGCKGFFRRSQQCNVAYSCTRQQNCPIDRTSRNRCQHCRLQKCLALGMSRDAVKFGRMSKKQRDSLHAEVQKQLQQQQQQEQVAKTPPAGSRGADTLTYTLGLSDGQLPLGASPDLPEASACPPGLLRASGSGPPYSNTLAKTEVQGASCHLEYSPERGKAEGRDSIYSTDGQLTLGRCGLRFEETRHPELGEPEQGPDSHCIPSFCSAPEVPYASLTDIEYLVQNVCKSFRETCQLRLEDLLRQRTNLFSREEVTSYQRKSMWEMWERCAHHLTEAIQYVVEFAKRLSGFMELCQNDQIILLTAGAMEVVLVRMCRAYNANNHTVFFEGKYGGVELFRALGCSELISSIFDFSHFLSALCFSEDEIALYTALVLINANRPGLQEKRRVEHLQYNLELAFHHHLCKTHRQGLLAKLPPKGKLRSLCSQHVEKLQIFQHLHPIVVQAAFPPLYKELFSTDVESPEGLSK
#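 Compounds are pin-transferred onto Drosophila Schneider cells expressing a copper-inducible Gal4–ROR gamma transactivation domain fusion. After 1 hr, copper sulfate is added to 700 uM final; luciferase is read 20 hr later.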
# TGFb inhibitor – qHTS for Inhibitors of TGF-b. HepG2 CAGA-GFP TGF-b/SMAD3 reporter, GFP fluorescence, 18 h; TGF-beta stimulated, 500 pg/mL final. Potency, µM (titrated, usually from 46.1 µM), inactives show at the top dose activity, negative = inhibition, most hits filed as inhibitors. hit rate 1.2% among 410,000. AID 588855, 2011; also: % is scaled to controls: 0 for no effect and ±100 for the full control effect; nearly all actives have a fitted effect of over 65% in size
#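 Inhibition was scored as loss of TGF-beta-induced (500 pg/mL final, 18 hours, 37 degrees C) GFP in HEPG2 cells carrying a CAGA-GFP reporter, in DMEM with 1% FBS. Well GFP was summed per cell; Activity was normalised to unstimulated and stimulated DMSO wells, then concentration-response fitting.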
# S2 tox – Viability Counterscreen for Primary qHTS for Inhibitors of ATXN expression. S2 cells (HEK-293 line with an ATXN2-luciferase reporter) viability, CellTiter-Fluor protease fluorescence, 24 h. Potency, µM (titrated, usually from 56.7 µM), hits mostly cytotoxic. hit rate 0.49% among 400,000; also: nearly all actives have a fitted effect of over 40% in size
# Starred values were filed as active, the others as inactive; i = inactive; ? = inconclusive; · = no result shown; ! = a repeat was not active; [ ] = dose if it differs, or a comment. Hits are enriched below; roughly 6.3% of the tested compounds scored in any of these assays. Calls follow the shape of the dose curve; as a rule, active = well fitted curve in the direction sought with a large enough effect; inconclusive = small, poorly fitted or top-dose-only effect, or another doubt; inactive = no such curve, though single readings can be large; an effect the other way counts as inactive or inconclusive. Potency is read from the fitted curve at half-maximal effect.
SMILES,VP16 counter,HepG2 viability,ATXN2 expr inh,RORgamma inh,TGFb inhibitor,S2 tox
O=C(CNC(=O)c1ccc(F)cc1)N/N=C/c1cc(Br)ccc1OC(=O)/C=C/c1ccco1,?,-52%,8.9µM*,5µM*,?,?
CC(=O)NC(=S)Nc1ccc([N+](=O)[O-])cc1C,0%,-23%,-11%,-30%,-14%,i
C[C@@H]1CCCCO[C@H](CN(C)Cc2ccc(C(F)(F)F)cc2)[C@H](C)CN([C@@H](C)CO)C(=O)c2cc(NC(=O)Cc3ccccc3)ccc2O1,·,-46%,0%,·,?,13µM*
S=c1[nH]nc(COc2ccc(Cl)cc2)o1,?,4%,-14%,6.3µM*,11%,i
CCSc1nc2ccccc2n1Cc1ccccc1F,-13%,-20%,-27%,1%,7%,i
CCn1cnc2cc(NCc3ccc(N(C)C)cc3)ccc21,-4%[10 µM],7.1µM*!,?,-17%,10µM*,?
Cc1ccc(C2=NN3C(C2)c2ccccc2OC32C(=O)Nc3ccccc32)cc1 (configuration not stated),?,-8%,113%,13µM*,?,i
Cc1ccc(NC(=S)NCCN(C2CCCCC2)C2CCCC2)cc1C,-1%[10 µM],-40%,?,5µM*,?,?
O=C(NC(=S)Nc1nc2c(s1)CSc1ccccc1-2)c1ccccc1,?,-22%,-5%,16µM*,-25%,?
Cc1cc(C)c(C)c(S(=O)(=O)ON2C(=O)c3ccccc3C2=O)c1C,13µM*,9%,?,?,?,?
CCCSc1ccc2nc(-c3ccccc3)cn2c1,6.3µM*,-71%,?,2.2µM*,?,i
CCN(CC)CC(=O)Oc1ccc(NC(C)=O)cc1,·,·,14%,·,·,i
O=C(NCc1ccccc1Cl)C1CCCN(c2ncnc3onc(-c4ccc(F)cc4)c23)C1 (configuration not stated),·,-28%,-4%,·,-22%,?
COc1ccc(C(=O)CC2(O)C(=O)Nc3c(Cl)ccc(Cl)c32)cc1 (configuration not stated),·,·,-19%,·,·,·
CC(/C=C/c1ccc2c(c1)OCO2)=N/NC(=O)c1ccc(C)nc1,7.9µM*,-2%,6%,7.9µM*,2%,i
CNc1ccc(Br)cc1C(O)c1ccccc1 (configuration not stated),?,1%,-5%,13µM*,-3%,i
O=C(CCC1CCCC1)NNC(=O)c1ccccc1O,·,-41%,-13%,·,-11%,?
N#C/C(=C(/O)COC(=O)CCCNC(=O)c1ccc(Cl)cc1)c1nc2ccccc2[nH]1,?,-13%,?,11µM*,-1%,·
O=C(NCc1cccc(Cl)c1)c1cccc2c(-c3cccnc3)coc12,·,-44%,28µM*,·,?,20µM*
CC(=O)Nc1ccc(N2CCN(c3ccc(C(F)(F)F)cn3)CC2)nc1,14%,-40%,-37%,?,-3%,i
COc1ccc(CCC(=O)NNC(=O)c2ccc(F)cc2)cc1,-9%,9%,12%,-15%,9%,i
COc1cc(F)ccc1-c1cc(C(=O)NCc2cc(C(F)(F)F)cc(C(F)(F)F)c2)[nH]n1,·,-42%,-9%,·,-13%,i
O=[N+]([O-])c1cccc(-c2ccc(/C=N/NC(=S)Nc3cccc(F)c3)o2)c1,7.1µM*,0%,-19%,0.89µM*,-12%,i
Cc1ccc(C(C)C)c(OCc2ccc(C(=O)N/N=C/c3ccc(O)cc3O)cc2)c1,7.1µM*,-96%,10µM*,6.3µM*,?,?
Cc1ccnc2nc(C(=O)OCC(=O)NCc3cccc(Cl)c3)nn12,·,-3%,7%,·,-21%,i
SMILES,VP16 counter,HepG2 viability,ATXN2 expr inh,RORgamma inh,TGFb inhibitor,S2 tox
Cc1cccc(Cl)c1OCCCCn1ccnc1,19%,-6%,-26%,16µM*,6%,i
CC(=O)c1ccc(C)cc1OC(=O)c1cccc(F)c1,1%,-6%,0%,14%,7%,i
COc1cc(CCCN2C(=S)NC[C@@H]2Cc2ccccc2)cc(OC)c1OC,?,-17%,0%,10µM*,-38%,i
COCCCNc1nc(SCc2ccccc2)nc2sc3c(c12)CCC3,-19%,-3%,18%,11µM*,-9%,i
CC1Cc2ccccc2C[N+]1(C)CC(=O)c1ccc(I)cc1 (configuration not stated),·,16%,·,·,8%,·
C/C(=C(\CCO)SS/C(CCO)=C(\C)N(C=O)Cc1cnc(C)nc1N)N(C=O)Cc1cnc(C)nc1N,·,·,17%,·,·,i
CCc1nc2c(OCc3ccc(OC)cc3)cccn2c1N(C)C(=O)c1ccco1,·,-14%,-12%,·,0%,i
CCCCn1c(O)c2n(c1=O)Cc1ccccc1N=C2c1ccccc1,·,-35%,-11%,·,-25%,i
CCOc1ccc(CC(=O)N2N=C(C)CC2(O)C(F)(F)F)cc1 (configuration not stated),5µM*,-8%,19%,1.6µM*,1%,i
COc1ccc(C(=O)/C(=C/c2cccs2)c2nc3ccccc3o2)cc1,?,-22%,15%,3.2µM*,-4%,i
CCC(=O)N1CCc2cc(Br)cc(S(=O)(=O)N3CCCC(C(=O)Nc4cccc(F)c4)C3)c21 (configuration not stated),·,-9%,-2%,·,?,i
c1ccc2c(N=NN3CCCCC3)ccnc2c1,·,-16%,·,·,-1%,·
COc1cccc(/C=C/C(=O)Nc2cccc(C(C)=O)c2)c1OC,?,-26%,21%,1.4µM*,3%,·
CSc1ncnc2c1ncn2CCCNC1CCN(Cc2ccccc2)CC1,·,-2%,-26%,·,4%,i
CC(=O)Nc1ccc(NC(=O)c2cc([N+](=O)[O-])cc([N+](=O)[O-])c2)cc1,-5%,-15%,-8%,-22%,1%,i
CCOC(=O)c1ccc(N2C(=O)c3n[nH]c(-c4cccs4)c3C2c2cccc(OC)c2)cc1 (configuration not stated),·,-51%,?,·,1.8µM*,?

# Source: PubChem BioAssay
